Source: the supplement of paper PMC7411054

Legend:
Conditions in all cases: treatment time: 24 h
A549-ACTB-RAB5A [1] = assay: lowest phenotypically active concentration; higher = less potent
Method in brief: (§1)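 Fifteen reporter lines derived from A549, HepG2 and WPMY1 cells by gene editing, carrying BFP for segmentation plus GFP and RFP/FusionRed markers, were exposed to 0.3, 1, 3 or 9 µM for 24 h in four wells each and imaged live. Live-cell features from each well were normalised to solvent control wells. A well set counted as deviating when ≥3 of 4 wells lay beyond the 95th percentile of control Euclidean distances, and as reproducible when the median replicate Pearson correlation exceeded the 95th percentile of non-replicates. Phenotypic activity was assigned only when both criteria were met.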

A549-CANX-COX4 [2] = assay: as above
Method in brief: as §1

A549-GM130-SQSTM1 [3] = assay: as above
Method in brief: as §1

A549-TP53BP1-CLTA [4] = assay: as above
Method in brief: as §1

A549-TUBA1B-RELA [5] = assay: as above
Method in brief: as §1

HepG2-TP53BP1-CLTA [6] = assay: as above
Method in brief: as §1

A549-ACTB-RAB5A [7] = assay: phenotypically active (imaging signature differs from DMSO and reproducible) at any of 0.3-9 uM (binary (1 = active, 0 = inactive)); higher = active
Method in brief: as §1

A549-CANX-COX4 [8] = assay: as above
Method in brief: as §1

A549-GM130-SQSTM1 [9] = assay: as above
Method in brief: as §1

A549-TP53BP1-CLTA [10] = assay: as above
Method in brief: as §1

A549-TUBA1B-RELA [11] = assay: as above
Method in brief: as §1

HepG2-ACTB-RAB5A = assay: as above
Method in brief: as §1

HepG2-CANX-COX4 = assay: as above
Method in brief: as §1

HepG2-GM130-SQSTM1 = assay: as above
Method in brief: as §1

HepG2-TP53BP1-CLTA [12] = assay: as above
Method in brief: as §1

HepG2-TUBA1B-RELA = assay: as above
Method in brief: as §1

WPMY1-CANX-COX4 = assay: as above
Method in brief: as §1

WPMY1-GM130-SQSTM1 = assay: as above
Method in brief: as §1

WPMY1-TP53BP1-CLTA = assay: as above
Method in brief: as §1

WPMY1-TUBA1B-RELA = assay: as above
Method in brief: as §1

Row | SMILES | lowest phenotypically active concentration (A549-ACTB-RAB5A [1]) [µM] | lowest phenotypically active concentration (A549-CANX-COX4 [2]) [µM] | lowest phenotypically active concentration (A549-GM130-SQSTM1 [3]) [µM] | lowest phenotypically active concentration (A549-TP53BP1-CLTA [4]) [µM] | lowest phenotypically active concentration (A549-TUBA1B-RELA [5]) [µM] | lowest phenotypically active concentration (HepG2-TP53BP1-CLTA [6]) [µM] | phenotypically active (A549-ACTB-RAB5A [7]) | phenotypically active (A549-CANX-COX4 [8]) | phenotypically active (A549-GM130-SQSTM1 [9]) | phenotypically active (A549-TP53BP1-CLTA [10]) | phenotypically active (A549-TUBA1B-RELA [11]) | phenotypically active (HepG2-ACTB-RAB5A) | phenotypically active (HepG2-CANX-COX4) | phenotypically active (HepG2-GM130-SQSTM1) | phenotypically active (HepG2-TP53BP1-CLTA [12]) | phenotypically active (HepG2-TUBA1B-RELA) | phenotypically active (WPMY1-CANX-COX4) | phenotypically active (WPMY1-GM130-SQSTM1) | phenotypically active (WPMY1-TP53BP1-CLTA) | phenotypically active (WPMY1-TUBA1B-RELA)
1 | Nc1nc(S)c2[nH]cnc2n1 [thioguanine] | 3 | 9 | 9 | 9 | 9 | 1 | 1 (active) | 1 (active) | 1 (active) | 1 (active) | 1 (active) | 1 (active) | 1 (active) | 1 (active) | 1 (active) | 1 (active) | 1 (active) | 1 (active) | 1 (active) | 1 (active)
2 | COC(=O)Nc1nc2ccc(C(=O)c3cccs3)cc2[nH]1 [Nocodazole] | ≤ 0.3 | ≤ 0.3 | ≤ 0.3 | ≤ 0.3 | ≤ 0.3 | ≤ 0.3 | 1 (active) | 1 (active) | 1 (active) | 1 (active) | 1 (active) | 1 (active) | 1 (active) | 1 (active) | 1 (active) | 1 (active) | 1 (active) | 1 (active) | 1 (active) | 1 (active)
3 | COc1c(Nc2cc(C)[nH]n2)nc(Sc2ccc(S(=O)(=O)Cc3cccc([N+](=O)[O-])c3F)cc2F)nc1N1CCOCC1 [Centrinone] | 3 | 3 | 1 | 3 | 3 | 3 | 1 (active) | 1 (active) | 1 (active) | 1 (active) | 1 (active) | 1 (active) | 1 (active) | 1 (active) | 1 (active) | 1 (active) | 1 (active) | 1 (active) | 1 (active) | 1 (active)
4 | Cc1ccc(-n2nc(C(C)(C)C)cc2NC(=O)Nc2ccc(OCCN3CCOCC3)c3ccccc23)cc1 | 3 | 9 | 3 | 9 | 3 | 3 | 1 (active) | 1 (active) | 1 (active) | 1 (active) | 1 (active) | 1 (active) | 1 (active) | 1 (active) | 1 (active) | 1 (active) | 1 (active) | 1 (active) | 1 (active) | 1 (active)
5 | O=C(CCCCCCC(=O)Nc1cccnc1)NO [Pyroxamide] | 3 | 3 | 3 | 9 | 9 | 3 | 1 (active) | 1 (active) | 1 (active) | 1 (active) | 1 (active) | 1 (active) | 1 (active) | 1 (active) | 1 (active) | 1 (active) | 1 (active) | 1 (active) | 1 (active) | 1 (active)
6 | CN[C@H]1CC[C@@H](c2ccc(Cl)c(Cl)c2)c2ccccc21 [sertraline] | 1 | 9 | 3 | 9 | 1 | 3 | 1 (active) | 1 (active) | 1 (active) | 1 (active) | 1 (active) | 1 (active) | 1 (active) | 1 (active) | 1 (active) | 1 (active) | 1 (active) | 1 (active) | 1 (active) | 1 (active)
7 | COc1cc(OC2CCN(C)CC2)ccc1Nc1ncc2c(n1)n(C1CCCC1)c(=O)n2C | 3 | 3 | 3 | 3 | 3 | 9 | 1 (active) | 1 (active) | 1 (active) | 1 (active) | 1 (active) | 1 (active) | 1 (active) | 1 (active) | 1 (active) | 1 (active) | 1 (active) | 1 (active) | 1 (active) | 1 (active)
8 | CCN(CC)c1ccc(/C=N/NC(=O)c2ccncc2)c(O)c1 | ≤ 0.3 | 1 | 1 | 1 | 1 | ≤ 0.3 | 1 (active) | 1 (active) | 1 (active) | 1 (active) | 1 (active) | 1 (active) | 1 (active) | 1 (active) | 1 (active) | 1 (active) | 1 (active) | 1 (active) | 1 (active) | 1 (active)
9 | C[C@@H](Oc1cc(-n2cnc3ccc(CN4CCN(C)CC4)cc32)sc1C(N)=O)c1ccccc1C(F)(F)F | ≤ 0.3 | ≤ 0.3 | ≤ 0.3 | ≤ 0.3 | ≤ 0.3 | ≤ 0.3 | 1 (active) | 1 (active) | 1 (active) | 1 (active) | 1 (active) | 1 (active) | 1 (active) | 1 (active) | 1 (active) | 1 (active) | 1 (active) | 1 (active) | 1 (active) | 1 (active)
10 | Cc1cc(C)cc(C(=O)NOCCCCCC(=O)NO)c1 | ≤ 0.3 | ≤ 0.3 | ≤ 0.3 | 1 | ≤ 0.3 | 1 | 1 (active) | 1 (active) | 1 (active) | 1 (active) | 1 (active) | 1 (active) | 1 (active) | 1 (active) | 1 (active) | 1 (active) | 1 (active) | 1 (active) | 1 (active) | 1 (active)
11 | CNC(=O)c1ccccc1Sc1ccc2c(/C=C/c3ccccn3)n[nH]c2c1 [Axitinib] | 1 | 9 | 1 | 3 | 1 | 3 | 1 (active) | 1 (active) | 1 (active) | 1 (active) | 1 (active) | 1 (active) | 1 (active) | 1 (active) | 1 (active) | 1 (active) | 1 (active) | 1 (active) | 1 (active) | 1 (active)
